The record followed here is PubChem BioAssay.

Activity calls are given as the source filed them.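 Rule for the calls, unless noted: active = visually confirmed hit in the image check and inhibition above 20%; inconclusive = visually confirmed hit but inhibition not above 20%; inactive = no visual hit in the image check.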

One assay in a line: reduction of polyQ htt aggregates in cells – imaging, exon1htt(103Q)mCFP cells, high-content imaging, primary screen (AID 483;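 active = visual image review flags a hit and inhibition of aggregation exceeds 20%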;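 note: compound exposure lasted 3 days before fixation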;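 for nuclei count: percent of the per-plate median nuclei count of sample wells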). The settings on record: exon1htt(103Q)mCFP cell line, aggregate imaging, at 2 µM; inhibition of aggregation: stronger effect = higher value; nuclei count: measured here: cell count, toxicity.
With `COc1ccc(-c2cc3c(=O)n(CC(=O)NC4CCN(Cc5ccccc5)CC4)ncn3n2)cc1`, the inhibition of aggregation was 0.5% (inactive) and the nuclei count was 91.9%.

On to `Cc1c(C(=O)OC2CCCCC2)[nH]c2c1C(=O)CC(C)(C)C2`, for which the inhibition of aggregation is -22% (inactive) and the nuclei count was found to be 108%.

In the case of `CC(CCc1ccccc1)NCc1ccncc1` (stereo unspecified), the nuclei count was 109% and the inhibition of aggregation is -1.8% (inactive).

On to `COCCN(CCOC)S(=O)(=O)c1ccc(C(=O)Nc2nnc(C3CC3)o2)cc1`, for which the inhibition of aggregation was 0% (inactive) and the nuclei count turned out to be 102%.

Consider `Cc1sc2ncn3ncnc3c2c1C`, for which the inhibition of aggregation was -1.7% (inactive) and the nuclei count was found to be 41.8%.

As to `CSc1nc2ccc(Nc3nc(N4CCOCC4)nc(N4CCOCC4)n3)cc2s1`, the nuclei count worked out at 106% and the inhibition of aggregation was 6.4% (inactive).

For the compound `Cc1cc(C(N)=O)c2cc(Br)ccc2n1`, the nuclei count stood at 94.5% and the inhibition of aggregation is 0.7% (inactive).

On to `COc1ccc(-c2ccc(-c3noc(-c4cccs4)n3)c(OC)n2)cc1`, for which the inhibition of aggregation is 20.7% (inactive) and the nuclei count stood at 95.6%.

Turning to `O=C1CCCc2c1cc(C(=O)NCCCN1CCOCC1)c(=O)n2-c1ccc(Cl)cc1`, the inhibition of aggregation was 0.1% (inactive) and the nuclei count came to 99.5%.

As to `Cc1ccc(-n2ncc3c(=O)[nH]c(SC(C)C)nc32)cc1`, the inhibition of aggregation was 2.6% (inactive) and the nuclei count came to 82.4%.

Take `Cc1ccccc1N1C(N)=NC(N)=NC1(C)C`: the inhibition of aggregation is 0.5% (inactive) and the nuclei count worked out at 103%.

`CCCc1nnc(SCC(=O)N2CCOCC2)n1Cc1ccco1`: the inhibition of aggregation was -10.6% (inactive) and the nuclei count was found to be 96.5%.

For `CC1CCN(CCn2c(=S)[nH]c3ncccc3c2=O)CC1`, the inhibition of aggregation was -13.9% (inactive) and the nuclei count was 115%.

With `CCOc1ccc(-c2nnn(CC(=O)N3CCN(c4ccc(F)cc4)CC3)n2)cc1OCC`, the inhibition of aggregation was -17.1% (inactive) and the nuclei count was 119%.

For `O=C1CCCCCN1CSc1nc2ccccc2s1`, the inhibition of aggregation was -3.1% (inactive) and the nuclei count came to 106%.

For the compound `S=c1[nH]nc(Cc2ccccc2)n1-c1ccccc1`, the inhibition of aggregation was -9.4% (inactive) and the nuclei count is 111%.

On to `O=C(NCc1cccnc1)C1c2ccccc2C(=O)N1Cc1ccco1` (stereo unspecified), for which the nuclei count came to 115% and the inhibition of aggregation was 7% (inactive).

For `Cn1c(C(=O)OCC(=O)NCC2CCCO2)cc2sccc21` (stereo unspecified), the inhibition of aggregation is -7.3% (inactive) and the nuclei count was 108%.

For the compound `Nn1c(SCc2csc(-c3ccccc3)n2)nnc1-c1cccs1`, the inhibition of aggregation was -10.8% (inactive) and the nuclei count was found to be 93.3%.

Take `CCOC(=O)Nc1ccc(NS(=O)(=O)c2ccc(C)cc2)cc1`: the inhibition of aggregation was -13.3% (inactive) and the nuclei count came to 114%.

On to `COC(=O)CN1C(=O)CC(C)(C)S(=O)c2ccccc21` (stereo unspecified), for which the inhibition of aggregation is 13.9% (inactive) and the nuclei count worked out at 82.6%.

Consider `Cn1c(Cc2ccccc2)nnc1SCC(=O)c1ccc(Br)s1`, for which the inhibition of aggregation was 16.7% (inactive) and the nuclei count turned out to be 94.8%.

Take `CC(=O)Nc1ccc(S(=O)(=O)Nc2nc3c(s2)CCCC3)cc1`: the nuclei count came to 95.3% and the inhibition of aggregation is 41.1% (inactive).

For `COc1cccc(-c2nnn(CC(=O)O)n2)c1`, the inhibition of aggregation is -19.3% (inactive) and the nuclei count turned out to be 90.3%.

For the compound `CCN(CC(=O)Nc1ccc(S(N)(=O)=O)cc1)S(=O)(=O)c1cc(C)ccc1OC`, the inhibition of aggregation is -6.5% (inactive) and the nuclei count worked out at 118%.

`CC(=O)c1c(C)[nH]c(C(=O)N2CCN(C(=O)c3ccco3)CC2)c1C`: the inhibition of aggregation is 9.5% (inactive) and the nuclei count came to 94.7%.

In the case of `COCCCn1nnnc1SCC(=O)Nc1nc(C)c(C)s1`, the nuclei count amounted to 58.2% and the inhibition of aggregation was 14.2% (inactive).

As for `CC(C)Cc1nc2oc3c(N4CCN(CCO)CC4)ncnc3c2c2c1CCCC2`, the nuclei count was determined as 99.9% and the inhibition of aggregation was -9.1% (inactive).

As for `Brc1ccc(-c2csc(/N=C/N3CCOCC3)n2)cc1`, the inhibition of aggregation was -0.1% (inactive) and the nuclei count is 97.4%.

Turning to `N#CCCN(C(=O)Nc1ccc(Cl)cc1)c1ccccc1`, the inhibition of aggregation is -8.5% (inactive) and the nuclei count stood at 98.6%.

As for `O=C(NC1CCCC1)C(c1cccs1)N(Cc1ccco1)C(=O)Cn1nnc(-c2cccs2)n1` (stereo unspecified), the inhibition of aggregation is -7.1% (inactive) and the nuclei count amounted to 102%.

On to `CNC(=O)c1ccsc1NC(=O)c1ccccc1`, for which the inhibition of aggregation was 12.3% (inactive) and the nuclei count came to 91.6%.

In the case of `Cc1ccccc1C(=O)NC1CCN(Cc2nnnn2CCc2ccccc2)CC1`, the inhibition of aggregation was -10.6% (inactive) and the nuclei count is 107%.

As to `CCOC(=O)CCc1c(C)nc2cc(-c3ccc(F)cc3)[nH]n2c1=O`, the inhibition of aggregation was 3% (inactive) and the nuclei count is 85%.

Consider `O=C(CCNS(=O)(=O)c1cccc2nsnc12)Nc1ccc2c(c1)OCCO2`, for which the inhibition of aggregation was -1.5% (inactive) and the nuclei count was found to be 120%.

Consider `Cn1c(CCNC(=O)c2ccco2)nc2cc(NC(=O)C3CCCCC3)ccc21`, for which the inhibition of aggregation is 8.3% (inactive) and the nuclei count is 91.1%.

As for `Cc1ccc(OCCC(=O)OCC(=O)C(C)(C)C)cc1`, the inhibition of aggregation was -6.7% (inactive) and the nuclei count amounted to 101%.

As to `O=C(O)c1ccc2c(c1)C(=O)N(c1ccc(Cl)cn1)C2=O`, the nuclei count is 84.8% and the inhibition of aggregation is 14.8% (inactive).

`COc1cccc(/C=N/n2c(-c3ccco3)nc3ccccc3c2=O)c1`: the nuclei count came out at 74.5% and the inhibition of aggregation was -10.2% (inactive).

A short description of the next assay: endothelial E-selectin expression blockers – imaging, HUVEC, immunofluorescence, MLSMR starter and 10KST1 sets, primary screen (AID 487).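 For inhibition: signal is fraction of cell area covered by stained E-selectin grains.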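 For nuclei count: 100% = median nuclei count of all wells on the same plate.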 The settings on record: HUVEC TNFalpha-induced E-selectin immunofluorescence imaging, at 2 µM; inhibition: stronger effect = higher value; nuclei count: measured here: cell number, toxicity.
The inhibition is the relative decrease from the control value, in per cent. `COc1ccc(-c2cc3c(=O)n(CC(=O)NC4CCN(Cc5ccccc5)CC4)ncn3n2)cc1`: the nuclei count was 90.8% and the inhibition was 2.5% (inactive).

Consider `Cc1c(C(=O)OC2CCCCC2)[nH]c2c1C(=O)CC(C)(C)C2`, for which the nuclei count stood at 68.9% and the inhibition was 14.6% (inactive).

On to `CC(CCc1ccccc1)NCc1ccncc1` (stereo unspecified), for which the inhibition was -75.4% (inactive) and the nuclei count was 130%.

For `COCCN(CCOC)S(=O)(=O)c1ccc(C(=O)Nc2nnc(C3CC3)o2)cc1`, the inhibition is 44.1% (inactive) and the nuclei count is 100%.

Turning to `Cc1sc2ncn3ncnc3c2c1C`, the inhibition is 25.3% (inactive) and the nuclei count worked out at 102%.

`CSc1nc2ccc(Nc3nc(N4CCOCC4)nc(N4CCOCC4)n3)cc2s1`: the nuclei count turned out to be 110% and the inhibition was 17.6% (inactive).

As to `Cc1cc(C(N)=O)c2cc(Br)ccc2n1`, the inhibition was -54% (inactive) and the nuclei count worked out at 120%.

For the compound `COc1ccc(-c2ccc(-c3noc(-c4cccs4)n3)c(OC)n2)cc1`, the inhibition was -18.2% (inactive) and the nuclei count was determined as 102%.

Take `O=C1CCCc2c1cc(C(=O)NCCCN1CCOCC1)c(=O)n2-c1ccc(Cl)cc1`: the nuclei count is 122% and the inhibition was -2.6% (inactive).

Take `Cc1ccc(-n2ncc3c(=O)[nH]c(SC(C)C)nc32)cc1`: the nuclei count worked out at 126% and the inhibition was -18.4% (inactive).

Take `Cc1ccccc1N1C(N)=NC(N)=NC1(C)C`: the nuclei count turned out to be 110% and the inhibition is -6.8% (inactive).

Take `CCCc1nnc(SCC(=O)N2CCOCC2)n1Cc1ccco1`: the nuclei count was determined as 101% and the inhibition is -0.5% (inactive).

Consider `CC1CCN(CCn2c(=S)[nH]c3ncccc3c2=O)CC1`, for which the inhibition was -9.3% (inactive) and the nuclei count came out at 105%.

On to `CCOc1ccc(-c2nnn(CC(=O)N3CCN(c4ccc(F)cc4)CC3)n2)cc1OCC`, for which the nuclei count is 101% and the inhibition is 25% (inactive).

As to `O=C1CCCCCN1CSc1nc2ccccc2s1`, the nuclei count is 97.6% and the inhibition is 7.2% (inactive).

As to `S=c1[nH]nc(Cc2ccccc2)n1-c1ccccc1`, the nuclei count was 106% and the inhibition was 14.9% (inactive).

As to `O=C(NCc1cccnc1)C1c2ccccc2C(=O)N1Cc1ccco1` (stereo unspecified), the nuclei count was 113% and the inhibition was 50.4% (inactive).

As for `Cn1c(C(=O)OCC(=O)NCC2CCCO2)cc2sccc21` (stereo unspecified), the nuclei count amounted to 107% and the inhibition was -79% (inactive).

On to `Nn1c(SCc2csc(-c3ccccc3)n2)nnc1-c1cccs1`, for which the inhibition is -37.9% (inactive) and the nuclei count turned out to be 116%.

Regarding `CCOC(=O)Nc1ccc(NS(=O)(=O)c2ccc(C)cc2)cc1`, the nuclei count amounted to 134% and the inhibition is -108% (inactive).

With `COC(=O)CN1C(=O)CC(C)(C)S(=O)c2ccccc21` (stereo unspecified), the nuclei count is 98.5% and the inhibition was -44% (inactive).

For `Cn1c(Cc2ccccc2)nnc1SCC(=O)c1ccc(Br)s1`, the inhibition was -8.9% (inactive) and the nuclei count turned out to be 98.1%.

Consider `CC(=O)Nc1ccc(S(=O)(=O)Nc2nc3c(s2)CCCC3)cc1`, for which the nuclei count was 108% and the inhibition was -46.9% (inactive).

As to `COc1cccc(-c2nnn(CC(=O)O)n2)c1`, the nuclei count turned out to be 233% and the inhibition was -118% (inactive).

Regarding `CCN(CC(=O)Nc1ccc(S(N)(=O)=O)cc1)S(=O)(=O)c1cc(C)ccc1OC`, the inhibition is -51.7% (inactive) and the nuclei count is 132%.

For `CC(=O)c1c(C)[nH]c(C(=O)N2CCN(C(=O)c3ccco3)CC2)c1C`, the inhibition was -98.1% (inactive) and the nuclei count amounted to 120%.

As to `COCCCn1nnnc1SCC(=O)Nc1nc(C)c(C)s1`, the inhibition was -133% (inactive) and the nuclei count is 104%.

In the case of `CC(C)Cc1nc2oc3c(N4CCN(CCO)CC4)ncnc3c2c2c1CCCC2`, the nuclei count came out at 119% and the inhibition was 6.5% (inactive).

On to `Brc1ccc(-c2csc(/N=C/N3CCOCC3)n2)cc1`, for which the nuclei count is 102% and the inhibition is 13.5% (inactive).

`N#CCCN(C(=O)Nc1ccc(Cl)cc1)c1ccccc1`: the inhibition is -15.7% (inactive) and the nuclei count came to 99.7%.

In the case of `O=C(NC1CCCC1)C(c1cccs1)N(Cc1ccco1)C(=O)Cn1nnc(-c2cccs2)n1` (stereo unspecified), the nuclei count was 101% and the inhibition is 3.8% (inactive).

Consider `CNC(=O)c1ccsc1NC(=O)c1ccccc1`, for which the inhibition is 7.3% (inactive) and the nuclei count worked out at 88.8%.

Regarding `Cc1ccccc1C(=O)NC1CCN(Cc2nnnn2CCc2ccccc2)CC1`, the nuclei count was determined as 102% and the inhibition was 0.8% (inactive).

Consider `CCOC(=O)CCc1c(C)nc2cc(-c3ccc(F)cc3)[nH]n2c1=O`, for which the inhibition was -8.7% (inactive) and the nuclei count is 107%.

`O=C(CCNS(=O)(=O)c1cccc2nsnc12)Nc1ccc2c(c1)OCCO2`: the inhibition is -28% (inactive) and the nuclei count was 119%.

Consider `Cn1c(CCNC(=O)c2ccco2)nc2cc(NC(=O)C3CCCCC3)ccc21`, for which the nuclei count was found to be 88.8% and the inhibition is 42.2% (inactive).

As to `Cc1ccc(OCCC(=O)OCC(=O)C(C)(C)C)cc1`, the nuclei count was 131% and the inhibition was -9.5% (inactive).

With `O=C(O)c1ccc2c(c1)C(=O)N(c1ccc(Cl)cn1)C2=O`, the inhibition is -72% (inactive) and the nuclei count turned out to be 131%.

Regarding `COc1cccc(/C=N/n2c(-c3ccco3)nc3ccccc3c2=O)c1`, the nuclei count came out at 105% and the inhibition was 33.1% (inactive).
